The source made the active and inactive calls.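 Rule for the calls: active = GFP response above 150% of the DMSO level; inconclusive = fewer than 70 events counted for a yeast strain; inactive = the rest.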
Experiment: modulators of CIT2-GFP expression in yeast, confirmation, S. cerevisiae, GFP fusion, cherry picks, mother/daughter gates (AID 2274)
Conditions: S. cerevisiae CIT2-GFP strain, flow cytometry, 3 h; at 10 µM; stronger effect = higher value

| Structure (SMILES) | GFP response, % of DMSO |
| --- | --- |
| O=C(Nc1cccnc1)c1ccc(-c2ccc(Cl)cc2)o1 | 100% (inactive) |
| Oc1c(N=Nc2ccccn2)ccc2ccccc12 | 93.5% (inactive) |
| Cc1cccn2c(=O)c3cc(C(=O)NCCc4ccccc4)c(=N)n(CCCn4ccnc4)c3nc12 | 100% (inactive) |
| Cc1ccc(CS(=O)(=O)c2ncc(Cl)c(C(=O)Nc3nnc(C(C)C)s3)n2)cc1 | 101% (inactive) |
| Oc1ccc2ccccc2c1N=Nc1nccs1 | 105% (inactive) |
| Oc1c(CN2CCN(c3ccc(F)cc3)CC2)cc(Cl)c2cccnc12 | 141% (inactive) |
| Oc1ccc(Br)cc1/C=N/Nc1ccccn1 | 112% (inactive) |
| O=C(/C=C/Sc1ncn[nH]1)c1ccc(Cl)cc1 | 110% (inactive) |
| C/C(=N\Nc1ncnc2sc(C)c(C)c12)c1ccccn1 | 449% (active) |
| CC(=O)Nc1ccc(Nc2cc(C)nc3c(-c4ccc(Cl)cc4)c(C)nn23)cc1 | 105% (inactive) |
| O=C1C=CC(=O)N1c1ccc(N2CCCCC2)cc1 | 104% (inactive) |
| CCn1c(/C=C/c2ccc([N+](=O)[O-])o2)nc2ccccc2c1=O | 278% (active) |
| COc1ccc(C(=O)NC(=S)NNC(=O)CCc2ccccc2)cc1 | 101% (inactive) |
| Cc1ccc(-c2noc(CCC(=O)Nc3ccccc3C)n2)cc1 | 100% (inactive) |
| Nc1c(C(=O)c2cccs2)sc2nsc(SCCN3CCCCC3)c12 | 160% (active) |
| Cc1[nH]c(-c2ccccn2)nc(=S)c1Cl | 107% (inactive) |
| CCCCC(=O)O[C@]1(C(=O)CO)CC[C@H]2[C@@H]3CCC4=CC(=O)CC[C@]4(C)[C@H]3[C@@H](O)C[C@@]21C | 101% (inactive) |
| Nc1ccccc1SC(C[N+](=O)[O-])c1ccccc1 (stereo not drawn) | 92.2% (inactive) |
| N/C(=N\OC(=O)c1ccccc1Cl)c1ccc(Cl)cc1 | 130% (inactive) |
| Cc1[nH][nH]c(=O)c1C(c1ccc(-c2ccc(Cl)cc2)o1)c1c(C)[nH][nH]c1=O | 101% (inactive) |

| Structure (SMILES) | GFP response, % of DMSO |
| --- | --- |
| Cc1ccc(/C=C2/C(=O)ON=C2c2ccccc2)o1 | 92.1% (inactive) |
| C[n+]1ccc(/C=C/c2c[nH]c3ccccc23)cc1 | 145% (inactive) |
| Cc1cc(O)c(C(=O)/C=C/c2c(F)c(F)c(F)c(F)c2F)c(=O)o1 | 97.3% (inactive) |
| Cc1cc(O)ccc1NC(=O)c1ccccc1 | 98.3% (inactive) |
| CCOc1ccc(Nc2ccc(C(=O)O)cc2[N+](=O)[O-])cc1 | 98.8% (inactive) |
| O=C1C=CC(=O)N1c1cccc(-c2ccccc2)c1 | 86.1% (inactive) |
| Cc1cccc(C)c1NC(=O)C(Cl)C(=O)c1ccccc1 (stereo not drawn) | 99.7% (inactive) |
| O=C(NC(=S)NNC(=O)c1cnccn1)c1ccc(F)cc1 | 99.1% (inactive) |
| CCCc1[nH]nc2c1C(c1ccccc1OC)C(C#N)=C(N)O2 (stereo not drawn) | 115% (inactive) |
| CCCNC(=O)COC(=O)c1ccc(S(=O)(=O)N2CCCC2)cc1 | 99.7% (inactive) |
| CC(C)(C)C(=O)NC(=S)NNC(=O)c1ccc(-c2ccccc2)cc1 | 132% (inactive) |
| O=C1Oc2ccccc2C(=O)/C1=C/c1ccccc1O | 79.8% (inactive) |
| O=C(Nc1ccccc1)c1nnsc1S(=O)(=O)c1ccc(Cl)cc1 | 95.5% (inactive) |
| CCCc1cc(NCc2ccccn2)n2nc(C)c(-c3ccccc3)c2n1 | 92.6% (inactive) |
| Cc1cc(C)nc(S/C=C/C(=O)c2ccccc2)n1 | 92.2% (inactive) |
| Cc1nn2c(NCc3ccccn3)c3c(nc2c1-c1ccccc1)CCC3 | 100% (inactive) |
| CC(NCCS(=O)(=O)c1ccc(Cl)cc1)c1cccc(Cl)c1 (stereo not drawn) | 97.2% (inactive) |
| CCCOc1ccc(C(=O)NNC(=S)NC(=O)CC)cc1 | 132% (inactive) |
| O=C(c1ccc(Cl)c([N+](=O)[O-])c1)N1CCN(c2ccccc2)CC1 | 95.5% (inactive) |
| O=C(c1ccc2c(c1)OCO2)N1CCN(c2ccccc2)CC1 | 99.7% (inactive) |

Same assay, conditions: S. cerevisiae CIT2-GFP strain, flow cytometry, 3 h; measured here: daughter cell gate; at 10 µM; stronger effect = higher value

| Structure (SMILES) | GFP response, % of DMSO |
| --- | --- |
| O=C(Nc1cccnc1)c1ccc(-c2ccc(Cl)cc2)o1 | 98.1% |
| Oc1c(N=Nc2ccccn2)ccc2ccccc12 | 94.6% |
| Cc1cccn2c(=O)c3cc(C(=O)NCCc4ccccc4)c(=N)n(CCCn4ccnc4)c3nc12 | 99.3% |
| Cc1ccc(CS(=O)(=O)c2ncc(Cl)c(C(=O)Nc3nnc(C(C)C)s3)n2)cc1 | 94% |
| Oc1ccc2ccccc2c1N=Nc1nccs1 | 101% |
| Oc1c(CN2CCN(c3ccc(F)cc3)CC2)cc(Cl)c2cccnc12 | 159% |
| Oc1ccc(Br)cc1/C=N/Nc1ccccn1 | 113% |
| O=C(/C=C/Sc1ncn[nH]1)c1ccc(Cl)cc1 | 108% |
| C/C(=N\Nc1ncnc2sc(C)c(C)c12)c1ccccn1 | 118% |
| CC(=O)Nc1ccc(Nc2cc(C)nc3c(-c4ccc(Cl)cc4)c(C)nn23)cc1 | 105% |
| O=C1C=CC(=O)N1c1ccc(N2CCCCC2)cc1 | 97.2% |
| CCn1c(/C=C/c2ccc([N+](=O)[O-])o2)nc2ccccc2c1=O | 289% |
| COc1ccc(C(=O)NC(=S)NNC(=O)CCc2ccccc2)cc1 | 104% |
| Cc1ccc(-c2noc(CCC(=O)Nc3ccccc3C)n2)cc1 | 101% |
| Nc1c(C(=O)c2cccs2)sc2nsc(SCCN3CCCCC3)c12 | 149% |
| Cc1[nH]c(-c2ccccn2)nc(=S)c1Cl | 115% |
| CCCCC(=O)O[C@]1(C(=O)CO)CC[C@H]2[C@@H]3CCC4=CC(=O)CC[C@]4(C)[C@H]3[C@@H](O)C[C@@]21C | 101% |
| Nc1ccccc1SC(C[N+](=O)[O-])c1ccccc1 (stereo not drawn) | 100% |
| N/C(=N\OC(=O)c1ccccc1Cl)c1ccc(Cl)cc1 | 117% |

| Structure (SMILES) | GFP response, % of DMSO |
| --- | --- |
| Cc1[nH][nH]c(=O)c1C(c1ccc(-c2ccc(Cl)cc2)o1)c1c(C)[nH][nH]c1=O | 102% |
| Cc1ccc(/C=C2/C(=O)ON=C2c2ccccc2)o1 | 90.9% |
| C[n+]1ccc(/C=C/c2c[nH]c3ccccc23)cc1 | 142% |
| Cc1cc(O)c(C(=O)/C=C/c2c(F)c(F)c(F)c(F)c2F)c(=O)o1 | 101% |
| CCOc1ccc(Nc2ccc(C(=O)O)cc2[N+](=O)[O-])cc1 | 95.6% |
| O=C1C=CC(=O)N1c1cccc(-c2ccccc2)c1 | 93.2% |
| Cc1cccc(C)c1NC(=O)C(Cl)C(=O)c1ccccc1 (stereo not drawn) | 95.4% |
| O=C(NC(=S)NNC(=O)c1cnccn1)c1ccc(F)cc1 | 96.5% |
| CCCc1[nH]nc2c1C(c1ccccc1OC)C(C#N)=C(N)O2 (stereo not drawn) | 121% |
| CCCNC(=O)COC(=O)c1ccc(S(=O)(=O)N2CCCC2)cc1 | 90.5% |
| CC(C)(C)C(=O)NC(=S)NNC(=O)c1ccc(-c2ccccc2)cc1 | 99.3% |
| O=C1Oc2ccccc2C(=O)/C1=C/c1ccccc1O | 91.7% |
| O=C(Nc1ccccc1)c1nnsc1S(=O)(=O)c1ccc(Cl)cc1 | 93.6% |
| CCCc1cc(NCc2ccccn2)n2nc(C)c(-c3ccccc3)c2n1 | 81.7% |
| Cc1cc(C)nc(S/C=C/C(=O)c2ccccc2)n1 | 98.4% |
| Cc1nn2c(NCc3ccccn3)c3c(nc2c1-c1ccccc1)CCC3 | 95.8% |
| CC(NCCS(=O)(=O)c1ccc(Cl)cc1)c1cccc(Cl)c1 (stereo not drawn) | 97.6% |
| CCCOc1ccc(C(=O)NNC(=S)NC(=O)CC)cc1 | 121% |
| O=C(c1ccc(Cl)c([N+](=O)[O-])c1)N1CCN(c2ccccc2)CC1 | 101% |
